Data taken from PubChem BioAssay AID1159580 (chemical genetic matrix, 2015).
Where “and” joins values, the source holds several entries; their conditions need not be identical. Identical values can stand only once. The campaign covered roughly 5,500 compounds. About 2,000 (36%) were called active. Inconclusive results (about 18%) are left out. Cut-off read from the data, not from the text of the source: active = normalized growth mostly below about 0.91 (no sharp cut-off); inconclusive = no clear call, values can overlap the other calls; inactive = mostly above about 0.92. The list shows a part of the results.

Experiment: chemical genetic growth profiling, strain panel (AID 1159580);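 note: tested at 20 µM; growth read once vehicle control cultures reached saturation at 30 °C; 1 = growth at the plate median or of vehicle wells; lower values mean less growth of the strain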
Details: S. cerevisiae deletion strains, growth OD

Measured: normalized growth

COc1cc([C@@H]2c3cc4c(cc3C(OC3O[C@@H]5COC(C)O[C@H]5[C@H](O)[C@H]3O)C3COC(=O)[C@@H]32)OCO4)cc(OC)c1O (some centres undefined)
inactive: locus YAL021C, strain ccr4, hits give low values 1.03 | locus YAL026C, strain drs2, hits give low values 1.05 | locus YAL030W, strain snc1, hits give low values 1.05 | locus YBL061C, strain skt5, hits give low values 1.02 | locus YBR009C, strain hhf1, hits give low values 1.01 | locus YBR021W, strain FUR4, hits give low values 0.961 | locus YBR023C, strain chs3, hits give low values 1.03 | locus YBR171W, strain sec66, hits give low values 1.07 | locus YBR229C, strain ROT2, hits give low values 1.01 | locus YBR231C, strain swc5, hits give low values 1.03 | locus YBR279W, strain paf1, hits give low values 1.02 | locus YCL011C, strain gbp2, hits give low values 1.04 | locus YCL016C, strain dcc1, hits give low values 1.02 | locus YCL029C, strain bik1, hits give low values 0.989 | locus YCL069W, strain vba3, hits give low values 1.05 | locus YCR088W, strain abp1, hits give low values 1.04 | locus YDL005C, strain med2, hits give low values 1.02 | locus YDL035C, strain GPR1, hits give low values 0.996 | locus YDL040C, strain nat1, hits give low values 1.03 | locus YDL074C, strain BRE1, hits give low values 0.947 | locus YDL101C, strain DUN1, hits give low values 1 | locus YDL134C, strain PPH21, hits give low values 1.01 | locus YDL185W, strain tfp1, hits give low values 0.979 | locus YDL192W, strain arf1, hits give low values 0.991 | locus YDR001C, strain nth1, hits give low values 1.02 | locus YDR069C, strain doa4, hits give low values 1.04 | locus YDR101C, strain arx1, hits give low values 0.981 | locus YDR137W, strain rgp1, hits give low values 1.06 | locus YDR159W, strain sac3, hits give low values 0.987 | locus YDR162C, strain NBP2, hits give low values 1.03 | locus YDR195W, strain ref2 1.03 | locus YDR297W, strain sur2, hits give low values 1.02 | locus YDR318W, strain mcm21, hits give low values 1.01 | locus YDR334W, strain swr1, hits give low values 1.06 | locus YDR335W, strain msn5, hits give low values 1.05 | locus YDR388W, hits give low values 1 | locus YDR392W, strain spt3, hits give low values 0.948 | locus YDR502C, strain sam2, hits give low values 0.974 | locus YEL003W, strain gim4, hits give low values 1.04 | locus YEL037C, strain rad23, hits give low values 1.05 | locus YEL061C, strain CIN8 (second series), hits give low values 1.03 | locus YEL061C, strain CIN8, hits give low values 1.01 | locus YER015W, strain faa2, hits give low values 1.03 | locus YER016W, strain bim1, hits give low values 1.03 | locus YER110C, hits give low values 0.993 | locus YER111C, strain swi4, hits give low values 1.03 | locus YER155C, strain BEM2 (second series), hits give low values 1.05 | locus YER155C, strain BEM2, hits give low values 0.981 | locus YER167W, strain BCK2, hits give low values 0.998 | locus YFR010W, strain ubp6, hits give low values 1.02 | locus YGL078C, strain dbp3, hits give low values 0.976 | locus YGL086W, strain mad1, hits give low values 0.965 | locus YGL167C, strain pmr1, hits give low values 1.05 | locus YGL173C, strain kem1, hits give low values 1.02 | locus YGL227W, strain vid30, hits give low values 1.03 | locus YGL240W, strain doc1, hits give low values 0.994 | locus YGL248W, strain PDE1, hits give low values 1.01 | locus YGL253W, strain hxk2, hits give low values 1.05 | locus YGR078C, strain PAC10, hits give low values 1.01 | locus YGR135W, strain pre9, hits give low values 1.02 | locus YGR252W, strain gcn5, hits give low values 1.02 | locus YHR013C, strain ard1, hits give low values 1.04 | locus YHR027C, strain rpn1, hits give low values 1.01 | locus YHR030C, strain SLT2, hits give low values 0.998 and 1.06 | locus YHR079C, strain IRE1 (second series), hits give low values 0.992 | locus YHR079C, strain IRE1, hits give low values 1.12 | locus YHR094C, strain hxt1, hits give low values 0.995 | locus YHR129C, strain ARP1, hits give low values 0.998 | locus YHR142W, strain chs7, hits give low values 1.06 | locus YHR200W, strain rpn10, hits give low values 1 | locus YIL066C, strain RNR3, hits give low values 0.997 | locus YIL073C, strain SPO22, hits give low values 0.958 | locus YIL125W, strain kgd1, hits give low values 0.997 | locus YIR030C, strain dcg1, hits give low values 0.995 | locus YJL092W, strain hpr5, hits give low values 1.04 | locus YJL095W, strain BCK1 (second series), hits give low values 1.03 | locus YJL095W, strain BCK1, hits give low values 1.03 and 1.06 | locus YJL115W, strain asf1, hits give low values 1.04 | locus YJL129C, strain trk1, hits give low values 1.05 | locus YJL134W, strain LCB3, hits give low values 0.998 | locus YJL154C, strain vps35, hits give low values 1.02 | locus YJL164C, strain tpk1, hits give low values 1.05 | locus YJL166W, strain qcr8, hits give low values 1.02 | locus YJL168C, strain set2, hits give low values 0.998 | locus YJL187C, strain SWE1 (second series), hits give low values 1 | locus YJR043C, strain POL32, hits give low values 0.992 | locus YJR066W, strain TOR1, hits give low values 0.995 | locus YKL009W, strain mrt4, hits give low values 1.06 | locus YKL068W, hits give low values 0.995 | locus YKL085W, strain MDH1 (second series), hits give low values 1.01 | locus YKL085W, strain MDH1, hits give low values 1.01 | locus YKL160W, strain elf1, hits give low values 1.02 | locus YKL190W, strain CNB1, hits give low values 1.02 | locus YKR001C, strain vps1, hits give low values 1.01 | locus YKR026C, strain gcn3, hits give low values 1.04 | locus YKR091W, strain srl3, hits give low values 1.03 | locus YLL001W, strain dnm1, hits give low values 1.04 | locus YLL026W, hits give low values 1.04 | locus YLL041C, strain sdh2, hits give low values 1.02 | locus YLR027C, strain aat2, hits give low values 1.05 | locus YLR039C, strain RIC1, hits give low values 1.01 | locus YLR058C, strain SHM2, hits give low values 1.02 | locus YLR102C, strain apc9, hits give low values 0.999 | locus YLR113W, strain HOG1, hits give low values 1.06 | locus YLR221C, strain rsa3, hits give low values 1.04 | locus YLR258W, strain gsy2, hits give low values 1.03 | locus YLR262C, strain YPT6 (second series), hits give low values 1.05 | locus YLR262C, strain YPT6, hits give low values 1.01 | locus YLR268W, strain sec22, hits give low values 0.957 | locus YLR320W, strain mms22, hits give low values 1 | locus YLR330W, strain CHS5, hits give low values 1.02 | locus YLR342W, strain FKS1 (second series), hits give low values 1.01 | locus YLR342W, strain FKS1, hits give low values 1.02 | locus YLR357W, strain rsc2, hits give low values 1.04 | locus YLR370C, strain arc18, hits give low values 1.04 | locus YLR371W, strain rom2, hits give low values 0.979 | locus YLR384C, strain iki3, hits give low values 1.02 | locus YLR418C, strain cdc73, hits give low values 0.998 | locus YML016C, strain PPZ1, hits give low values 0.999 | locus YML032C, strain rad52, hits give low values 0.982 | locus YML120C, strain ndi1, hits give low values 1.03 | locus YML124C, strain tub3, hits give low values 0.996 | locus YMR058W, strain fet3, hits give low values 1.02 | locus YMR078C, strain ctf18, hits give low values 0.996 | locus YMR125W, strain sto1, hits give low values 1.07 | locus YMR129W, hits give low values 1.04 | locus YMR205C, strain PFK2, hits give low values 1.02 | locus YMR223W, strain ubp8, hits give low values 1 | locus YMR231W, strain pep5, hits give low values 1.03 | locus YMR307W, strain GAS1, hits give low values 1.06 | locus YNL067W, strain RPL9B, hits give low values 1.01 | locus YNL071W, strain lat1, hits give low values 1.04 | locus YNL153C, strain GIM3, hits give low values 1.02 | locus YNL183C, strain NPR1, hits give low values 0.995 | locus YNL209W, strain ssb2, hits give low values 1.03 | locus YNL233W, strain BNI4, hits give low values 0.991 | locus YNL248C, strain rpa49, hits give low values 1.02 | locus YNL250W, strain rad50, hits give low values 0.96 | locus YNL271C, strain bni1, hits give low values 0.984 | locus YNL298W, strain CLA4, hits give low values 0.994 | locus YNL307C, strain MCK1, hits give low values 0.996 | locus YNL322C, strain KRE1 (second series), hits give low values 1.03 | locus YNL322C, strain KRE1, hits give low values 1.01 | locus YNR049C, strain mso1, hits give low values 1.03 | locus YNR052C, strain pop2, hits give low values 0.985 | locus YOL012C, strain htz1 0.834 | locus YOL147C, strain pex11, hits give low values 1 | locus YOR001W, strain rrp6, hits give low values 1.03 | locus YOR061W, strain CKA2, hits give low values 0.996 | locus YOR069W, strain VPS5, hits give low values 0.991 | locus YOR070C, strain gyp1, hits give low values 1.04 | locus YOR080W, strain dia2, hits give low values 1.02 | locus YOR083W, strain WHI5, hits give low values 0.979 | locus YOR106W, strain vam3, hits give low values 1.04 | locus YOR136W, strain idh2, hits give low values 0.971 | locus YOR144C, strain elg1, hits give low values 0.998 | locus YOR184W, strain ser1, hits give low values 1 | locus YOR231W, strain MKK1, hits give low values 1.05 | locus YOR265W, strain rbl2, hits give low values 1.01 | locus YOR270C, strain vph1, hits give low values 1.15 | locus YOR290C, strain snf2, hits give low values 1.04 | locus YOR316C, strain cot1, hits give low values 0.997 | locus YPL051W, strain arl3, hits give low values 1.04 | locus YPL055C, strain LGE1, hits give low values 1.01 | locus YPL078C, strain atp4, hits give low values 1.04 | locus YPL106C, strain sse1, hits give low values 1.07 | locus YPL240C, strain hsp82, hits give low values 1.02 | locus YPL241C, strain CIN2, hits give low values 1.01 | locus YPL256C, strain CLN2, hits give low values 1.08 | locus YPR119W, strain clb2, hits give low values 0.998 | locus YPR141C, strain kar3, hits give low values 0.99 | locus YPR163C, strain tif3, hits give low values 0.985 | locus YPR167C, strain met16, hits give low values 1.01 | strain wtn01, hits give low values 0.97
